Data: a collection of fitness landscapes (doi:10.1126/science.1257360)
In all, about 140,000 sequences were measured (“enrichment ratio after two sorts for PhoP signalling”: median about 0, highest 2% from about 11 on). The full list was thinned out, with the highest values kept by preference.

B1: PhoQ; a variant is named by its letters at X, in order, P23837 (parent)
chain: MKKLLRLFFPLSLRVRFLLATAAVVLVLSLAYGMVALIGYSVSFDKTTFRLLRGESNLFYTLAKWENNKLHVELPENIDKQSPTMTLIYDENGQLLWAQRDVPWLMKMIQPDWLKSNGFHEIEADVNDTSLLLSGDHSIQQQLQEVREDDDDAEMTHSVAVNVYPATSRMPKLTIVVVDTIPVELKSSYMVWSWFIYVLSANLLLVIPLLWVAAWWSLRPIEALAKEVRELEEHNRELLNPATTRELTSLVRNLNRLLKSERERYDKYRTTLTDLTHSLKTPLXXLQXXLRSLRSEKMSVSDAEPVMLEQISRISQQIGYYLHRASMRGGTLLSRELHPVAPLLDNLTSALNKVYQRKGVNISLDISPEISFVGEQNDFVEVMGNVLDNACKYCLEFVEISARQTDEHLYIVVEDDGPGIPLSKREVIFDRGQRVDTLRPGQGVGLAVAREITEQYEGKIVAGESMLGGARMEVIFGRQHSAPKDE

Variants of: B1
Assay: enrichment ratio after two sorts for PhoP signalling (ratio (wild type AVST 3.29)); higher = more functional
Conditions: with PhoP (E. coli)

Row | Variant | enrichment ratio
1 | KSTV | ≤ 0.25
2 | QETV | ≤ 0.25
3 | STMD | 9.32
4 | AKTV | 5.31
5 | SPTV | ≤ 0.25
6 | SQMD | 17.4
7 | SITV | 11.8
8 | KYTV | ≤ 0.25
9 | NETV | 8.86
10 | TETV | 17.9
11 | TKTV | 20
12 | SQGD | ≤ 0.25
13 | RQLF | ≤ 0.25
14 | MHPM | ≤ 0.25
15 | IVSV | ≤ 0.25
16 | LDYS | ≤ 0.25
17 | PIMI | ≤ 0.25
18 | YPRI | ≤ 0.25
19 | KIFY | ≤ 0.25
20 | WIAV | ≤ 0.25
21 | SLTV | 10.4
22 | STIV | 11.9
23 | SETV | 14.9
24 | NVTV | ≤ 0.25

Row | Variant | enrichment ratio
25 | TSTV | 26.5
26 | MMTV | ≤ 0.25
27 | SSTV | 10.5
28 | STIS | 8.13
29 | SIAV | 12.2
30 | KYAV | ≤ 0.25
31 | YTIV | 0.385
32 | GKTV | ≤ 0.25
33 | KFQS | ≤ 0.25
34 | SNDT | ≤ 0.25
35 | RWGI | ≤ 0.25
36 | EKED | ≤ 0.25
37 | VMLL | ≤ 0.25
38 | GWEH | ≤ 0.25
39 | NLWG | ≤ 0.25
40 | DHDD | ≤ 0.25
41 | KRSK | ≤ 0.25
42 | APEA | ≤ 0.25
43 | HQMW | ≤ 0.25
44 | STMV | 12.8
45 | SIWV | ≤ 0.25
46 | SPMV | ≤ 0.25
47 | KAMA | ≤ 0.25
48 | SAMA | 12.3

Row | Variant | enrichment ratio
49 | SAQV | 0.569
50 | KYMV | ≤ 0.25
51 | SAMV | 14.1
52 | SAPV | 5.29
53 | SIMV | 13.6
54 | SAFA | ≤ 0.25
55 | SWMV | ≤ 0.25
56 | ILLG | ≤ 0.25
57 | KTTK | ≤ 0.25
58 | TRRW | ≤ 0.25
59 | QYNE | ≤ 0.25
60 | MVYP | ≤ 0.25
61 | NQPT | ≤ 0.25
62 | QHTM | ≤ 0.25
63 | YDVW | ≤ 0.25
64 | KTCA | ≤ 0.25
65 | PMGE | ≤ 0.25
66 | SQMV | 22.1
67 | KQMV | ≤ 0.25
68 | SQMW | ≤ 0.25
69 | YHTC | ≤ 0.25
70 | AECC | 16.3
71 | AWCH | ≤ 0.25
72 | AEFH | 1.2

Row | Variant | enrichment ratio
73 | AECH | 16.5
74 | AEWS | 8.72
75 | AEIH | 60.7
76 | AEWH | 22.3
77 | AIWH | ≤ 0.25
78 | AECF | 2.16
79 | AHIH | ≤ 0.25
80 | ADCC | 4.94
81 | AIIH | 2.68
82 | MYMC | ≤ 0.25
83 | KQLY | ≤ 0.25
84 | MMRL | ≤ 0.25
85 | RHKQ | ≤ 0.25
86 | HNLQ | ≤ 0.25
87 | IHWA | ≤ 0.25
88 | AEQH | ≤ 0.25
89 | AEKH | ≤ 0.25
90 | AEGP | ≤ 0.25
91 | AEGH | 12.9
92 | AEMH | 36.8
93 | AEYH | ≤ 0.25
94 | EVPD | ≤ 0.25
95 | EPIP | ≤ 0.25
96 | NGMS | ≤ 0.25

Row | Variant | enrichment ratio
97 | PGMG | ≤ 0.25
98 | YYMV | ≤ 0.25
99 | GGMS | 1.56
100 | NGMG | ≤ 0.25
101 | TGMS | 12.8
102 | DEEV | ≤ 0.25
103 | GGEV | ≤ 0.25
104 | TGEV | 26.6
105 | TGMG | 17.2
106 | YTMV | 12.2
107 | QPMV | ≤ 0.25
108 | PEIA | ≤ 0.25
109 | HVSH | ≤ 0.25
110 | FEHR | ≤ 0.25
111 | ENVM | ≤ 0.25
112 | LMNE | ≤ 0.25
113 | WNVD | ≤ 0.25
114 | RCTL | ≤ 0.25
115 | TGMV | 12.7
116 | ICMW | ≤ 0.25
117 | GGMV | 5
118 | NGMD | ≤ 0.25
119 | NGIV | ≤ 0.25
120 | ICIV | ≤ 0.25

Row | Variant | enrichment ratio
121 | NGMV | 14
122 | RGMV | ≤ 0.25
123 | ICMV | 13.2
124 | DFEW | ≤ 0.25
125 | DSVD | ≤ 0.25
126 | KHWM | ≤ 0.25
127 | VFFE | ≤ 0.25
128 | QDVC | ≤ 0.25
129 | AYPL | ≤ 0.25
130 | CSYH | ≤ 0.25
131 | FHNW | ≤ 0.25
132 | IIGT | ≤ 0.25
133 | SECP | ≤ 0.25
134 | SEAI | 7.14
135 | SEYD | ≤ 0.25
136 | SEGD | 1.88
137 | SEDH | ≤ 0.25
138 | SECA | 19.7
139 | NECL | ≤ 0.25
140 | SECK | ≤ 0.25
141 | SECL | 18.7
142 | SEEL | ≤ 0.25
143 | SECS | 20.4
144 | SECI | 28.3

Row | Variant | enrichment ratio
145 | FMWQ | ≤ 0.25
146 | KFFK | ≤ 0.25
147 | EHGM | ≤ 0.25
148 | IQWT | ≤ 0.25
149 | KMGN | ≤ 0.25
150 | YTDA | ≤ 0.25
151 | VCDM | ≤ 0.25
152 | EGPQ | ≤ 0.25
153 | LCVP | ≤ 0.25
154 | MECQ | ≤ 0.25
155 | STCG | 9.46
156 | SENE | ≤ 0.25
157 | SENW | ≤ 0.25
158 | MECG | 9.16
159 | SRCQ | 1.15
160 | FEGG | ≤ 0.25
161 | FECG | 30.4
162 | IWCG | ≤ 0.25
163 | SECQ | 11.4
164 | QECG | 23
165 | SECE | 15.4
166 | DDMI | ≤ 0.25
167 | WKTT | ≤ 0.25
168 | EERG | ≤ 0.25

Row | Variant | enrichment ratio
169 | WYHV | ≤ 0.25
170 | FLNY | ≤ 0.25
171 | SECG | 13.7
172 | SRCV | 5.55
173 | FECI | 3.72
174 | SLCG | 6.01
175 | SECV | 24.5
176 | FECS | 19.8
177 | SEYV | 5.27
178 | FECA | ≤ 0.25
179 | SRCG | ≤ 0.25
180 | MMWP | ≤ 0.25
181 | LWRR | ≤ 0.25
182 | YSRA | ≤ 0.25
183 | QHHS | ≤ 0.25
184 | DQIV | ≤ 0.25
185 | GESK | ≤ 0.25
186 | GVST | ≤ 0.25
187 | GNST | 15.1
188 | GEST | 16.9
189 | MEST | 5.63
190 | LNST | ≤ 0.25
191 | TNST | 12.6
192 | GIST | 8.78

Row | Variant | enrichment ratio
193 | MNST | ≤ 0.25
194 | ARCL | 4.81
195 | GDEI | ≤ 0.25
196 | EMQY | ≤ 0.25
197 | PNEV | ≤ 0.25
198 | IGRG | ≤ 0.25
199 | IFWY | ≤ 0.25
200 | SWHL | 0.549
201 | HMCK | ≤ 0.25
202 | CKAF | ≤ 0.25
203 | YTDF | ≤ 0.25
204 | YTSF | ≤ 0.25
205 | YTWG | ≤ 0.25
206 | TTWG | 12.2
207 | KQSF | ≤ 0.25
208 | TTDF | 16.9
209 | CKFF | ≤ 0.25
210 | TTSF | 13.7
211 | CTDF | ≤ 0.25
212 | STWG | ≤ 0.25
213 | CKMF | 38.2
214 | HDWN | ≤ 0.25
215 | LGQF | ≤ 0.25
216 | TLMP | ≤ 0.25

Row | Variant | enrichment ratio
217 | DGEM | ≤ 0.25
218 | EYIG | ≤ 0.25
219 | LWNR | ≤ 0.25
220 | GEFD | ≤ 0.25
221 | SQIR | ≤ 0.25
222 | MDDP | ≤ 0.25
223 | TTYI | 6.16
224 | QVHF | 0.315
225 | YTEL | ≤ 0.25
226 | TTPS | ≤ 0.25
227 | NVDF | ≤ 0.25
228 | TTPA | ≤ 0.25
229 | QVDF | 15.1
230 | THMF | 9.68
231 | RIMF | ≤ 0.25
232 | TTEL | 16.6
233 | TTHF | 11.8
234 | TTMF | 20.9
235 | PVYQ | ≤ 0.25
236 | GLRF | ≤ 0.25
237 | VHDP | ≤ 0.25
238 | NRQL | ≤ 0.25
239 | DQAF | ≤ 0.25
240 | KQIG | ≤ 0.25

Row | Variant | enrichment ratio
241 | WLRY | ≤ 0.25
242 | SHDF | ≤ 0.25
243 | TTAF | 14
244 | STWN | ≤ 0.25
245 | NHDF | ≤ 0.25
246 | GTQF | ≤ 0.25
247 | YTAF | ≤ 0.25
248 | YTWN | ≤ 0.25
249 | TTWN | 15.1
250 | TTQF | 22.7
251 | YTQF | ≤ 0.25
252 | THDF | 11.6
253 | LTAF | ≤ 0.25
254 | RKCR | ≤ 0.25
255 | QNKW | ≤ 0.25
256 | YVTW | ≤ 0.25
257 | DWIG | ≤ 0.25
258 | ERDP | ≤ 0.25
259 | VGHC | ≤ 0.25
260 | NFWG | ≤ 0.25
261 | KTWY | ≤ 0.25
262 | STGL | 9.48
263 | YTWS | ≤ 0.25
264 | KQSA | ≤ 0.25

Row | Variant | enrichment ratio
265 | TTGL | 12.3
266 | WIYN | ≤ 0.25
267 | TTWI | 9.7
268 | TTWS | 11.9
269 | TTSA | 11.5
270 | TTYN | 12.5
271 | YTGL | ≤ 0.25
272 | YTSA | ≤ 0.25
273 | KSYN | ≤ 0.25
274 | IEKA | ≤ 0.25
275 | RHPA | ≤ 0.25
276 | PCEP | ≤ 0.25
277 | MEYV | 5.49
278 | WFPG | ≤ 0.25
279 | TMFD | ≤ 0.25
280 | AHCM | 9.33
281 | THSS | 8.94
282 | AKKL | ≤ 0.25
283 | YGCL | 2.74
284 | YHQH | ≤ 0.25
285 | YTMF | 5.8
286 | WIMF | ≤ 0.25
287 | YTHN | ≤ 0.25
288 | LTGF | ≤ 0.25

Row | Variant | enrichment ratio
289 | CTMF | 25.7
290 | NVHI | ≤ 0.25
291 | TTGF | 17.1
292 | TTHN | 15.7
293 | YTGF | ≤ 0.25
294 | TTHI | 11.5
295 | YTHI | ≤ 0.25
296 | KSHN | ≤ 0.25
297 | WRNH | ≤ 0.25
298 | PTGD | ≤ 0.25
299 | HQVK | ≤ 0.25
300 | VNRG | ≤ 0.25
301 | GRVA | ≤ 0.25
302 | FSSR | ≤ 0.25
303 | SFVK | ≤ 0.25
304 | IYPH | ≤ 0.25
305 | WNMY | ≤ 0.25
306 | YTMS | ≤ 0.25
307 | MEMF | 0.449
308 | PTMF | ≤ 0.25
309 | WIMS | ≤ 0.25
310 | TTMS | 26.8
311 | TKMF | 11.5
